The results in this text go back to PubChem BioAssay AID493056 (National Center for Advancing Translational Sciences (NCATS), 2011).

Hit rate of the full screen: of about 360,000 compounds, about 2,400 (0.67%) were called active. The sample holds actives, similar compounds and a random draw of the others, so the mix is not that of the screen. Values without a mark were called inactive. Cut-off read from the data, not from the text of the source: active = enhancement above about 30%; inactive = the rest. Peptide text beside a SMILES is read from it. * marks the point of attachment. OPac = O=C(CO*)c1ccccc1; Bz = O=C(c1ccccc1)*

Thyrotropin-releasing hormone receptor (Homo sapiens), sequence (P34981 whole entry, looked up): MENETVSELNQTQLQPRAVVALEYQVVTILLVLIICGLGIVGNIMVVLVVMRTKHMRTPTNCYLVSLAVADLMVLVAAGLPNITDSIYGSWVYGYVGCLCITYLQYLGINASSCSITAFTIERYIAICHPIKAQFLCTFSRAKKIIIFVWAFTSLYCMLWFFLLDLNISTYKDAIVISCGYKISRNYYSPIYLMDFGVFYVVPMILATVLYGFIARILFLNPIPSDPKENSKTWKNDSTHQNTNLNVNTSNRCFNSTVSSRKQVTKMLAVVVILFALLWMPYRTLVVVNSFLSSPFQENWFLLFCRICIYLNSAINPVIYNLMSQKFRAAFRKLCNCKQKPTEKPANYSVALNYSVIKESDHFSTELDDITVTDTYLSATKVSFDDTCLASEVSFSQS

This experiment concerns the target Thyrotropin-releasing hormone receptor (Homo sapiens) (UniProt P34981). As to the kind of experiment: qHTS for Small Molecule Agonists and Allosteric Enhancers of Human TRH Receptor: Primary Screen for Enhancers. Note: 0% is about no effect. Particulars: TRHR cells, fluo-8 calcium fluorescence, EC20 TRH enhancement; at 2 µM; stronger effect = higher value. The text has this:
NIH Chemical Genomics Center [NCGC] NIH Molecular Libraries Probe Centers Network [MLPCN] MLPCN Grant: MH089816-01 Assay Submitter (PI): Marvin Gershengorn This project aims to identify small drug-like molecules that activate (agonists) the thyrotropin releasing hormone (TRH) receptor (TRHR) or enhance its TRH-stimulated activity (allosteric enhancers). TRHR, a drug-accessible cell surface receptor expressed in specific brain regions, and its ligand TRH have been implicated in several central nervous system disorders, including depression and anxiety. Small molecule TRHR agonists or allosteric enhancers that are metabolically stable and able to cross the blood-brain barrier might serve as probes to elucidate the roles of brain TRH receptors in animal models, and might be valuable as lead compounds for the development of drugs to treat patients with central nervous system disorders. Upon TRHR-Gq activation in TRHR cells, intracellular calcium is released from stores in the endoplasmic reticulum. […] This primary screen measures compound-induced enhancement of an EC20 stimulation of the receptor by its native ligand.
For the HTS assay freshly prepared cells are plated at a density of 2000/well in 3 ul of complete DMEM medium containing 10% serum in 1536-well plates and cultured over night at 37 C in a humidified incubator with 5% CO2. The next day, 2 ul of a no wash calcium dye (ABD Bioquest) was added to the cells and plates were incubated at room temperature for 1 hour. For the assay, assay plates were loaded into the FDSS kinetic plate reader. A 10 cycle (1 second/cycle) baseline measurement is taken and then the FDSS online 1536 pintool delivers 23 nl of compound library (as well as TRH controls) to the plate. The plate is measured for kinetically at 1 cycle/sec for 180 seconds and is considered to be the agonist portion of the assay (eg, compounds which activate a positive calcium response during this portion are flagged as potential agonists). Following the 180 second read, 1 ul of either an EC20 (positive modulation assay) is delivered by an onboard pipette head. Measurements are taken kinetically for an additional 180 seconds. TRHR FDSS Screening Protocol 1. Reagent, 3 uL 2000 cells/well 1536 TC treated Black plate in media containing 10% FCS 2. Time, 18 hours, 33.5C 5% CO2 (cells grown at 37C) 3. Reagent, 2 uL ABD fluo-8 Ca dye 4. Time, 30 min-1.5hrs hours, Room temp (6 plates/batch) 5. Detector, EX 480/EM 530C, FDSS 10 cycles baseline (1sec/cycle) 6. Compound, 23 nL of stock solution from library 7. Detector, EX 480/EM 530C, FDSS 230 cycles (1sec/cycle) Agonist mode 8. Compound, 1 ul EC20 of TRH made up in HEPES HBSS, 10 nM final 9. Detector, EX 480/EM 530C, FDSS 100 cycles (1sec/cycle) Potentiator mode
Consider `COc1cc(OC)c(NC(=O)Cc2ccc(-n3c(C)nc4cccnc43)cc2)cc1Cl`, for which the enhancement is 9.81%.
With `CC1=CC(C)(C)N(C(=O)CSc2nccn2C)c2cc(C)ccc21` the figure was -7.93%; with `COc1ccc(N2CCN(C(=O)C3CCCN(C(=O)c4cc5sccc5n4C)C3)CC2)cc1` (stereo not given), 32.5% (active).
With `O=C(COC(=O)CCCSc1nc2ccccc2[nH]1)Nc1ccc(Oc2ccccc2)cc1` the figure was 1.7%.
With `CCc1nc2ccccc2c(C(=O)OC2CCCCC2=O)c1C` (stereo not given) the figure was -2.51%.
On to `CCc1ccc(/C=C2\SC(N3CCOCC3)=NC2=O)cc1`, for which the enhancement is 38.7% (active).
Regarding `CN(Cc1ccccc1)c1ccc(-c2nc(-c3ccccc3)no2)cc1[N+](=O)[O-]`, the enhancement is 5.53%.
With `Cc1cc(N)n2nc(-c3ccc(C(C)(C)C)cc3)cc2n1` the figure was 1.1%; with `CCC(C)NC(=O)c1ccc(N2CCC3(CC2)OCCO3)c([N+](=O)[O-])c1` (stereo not given), -9.06%.
With `Cc1ccn2c(Nc3ccc4c(c3)OCCO4)c(-c3ccc(C)s3)nc2c1` the figure was -3.6%; with `O=C(NCc1ccncc1)C1CCCN(S(=O)(=O)c2ccc(Br)cc2)C1` (stereo not given), 30.7% (active); with `COc1ccc(Nc2ncc3c(n2)CCN(C(=O)OC(C)(C)C)C3)cc1`, 2.63%.
`Cc1[nH]c2ccccc2c1C(=O)CN1CCCC(C)C1` (stereo not given): the enhancement is -2.86%.
For `O=C(CN1CCOCC1)Nc1ccccc1`, the enhancement is 2.28%.
With `O=C(Nc1ccccc1)c1ccccc1NC(=O)C(F)(F)F` the figure was -2.9%; with `O=C(NC1C2CC3CC(C2)CC1C3)c1ccc(N2CCNCC2)c([N+](=O)[O-])c1` (stereo not given), 2.28%.
With `CC(NC(=O)COc1ccccc1)C(=O)NC1=NCCS1` (stereo not given), the enhancement was 1.42%.
Turning to `O=C(CNC(=O)c1ccccc1)NCC(=O)OCC(=O)c1ccccc1` (Bz-Gly-Gly-OPac), the enhancement is 48.2% (active).
With `CCN1CCN(Cc2c(O)ccc3oc(C)c(C(=O)Nc4ccc(C)cc4C)c23)CC1` the figure was 4.91%; with `COc1cc(C(=O)N(Cc2ccc(C(C)C)cc2)C2CCS(=O)(=O)C2)cc(OC)c1OC` (stereo not given), -5.35%; with `CCOc1ccc(NC(=O)COc2ccc(C(=O)NC3CCCc4ccccc43)cc2OC)cc1` (stereo not given), 3.25%.
With `Cn1c(=O)c2c(SCC(=O)NCC3CCCO3)nc(-c3ccccc3F)nc2n(C)c1=O` (stereo not given) the figure was -1.86%; with `CC(C)c1nnc(NC(=O)CCC(=O)N2CCN(c3cccc(Cl)c3)CC2)s1`, 44.3% (active).
Consider `COc1ccc(CN2CCN(C(=O)CCC(=O)Nc3nnc(C(C)C)s3)CC2)cc1F`, for which the enhancement is -5.21%.
With `CCCOc1ccc(C(=O)Nc2ccc3oc(-c4cccc(Cl)c4Cl)nc3c2)cc1` the figure was -0.105%; with `CC(=O)N1CCCc2cc(S(=O)(=O)N3CCC(C(=O)NCc4ccc(C)cc4)CC3)ccc21`, 4%.
With `CCOC(=O)c1cc(NC(=O)c2ccc(F)cc2)c(=O)n2c1oc1ccccc12` the figure was -6.78%; with `CC(=O)c1cccc(NC(=O)CSc2nc3c(c(=O)[nH]2)CCC3)c1`, -3.58%.
In the case of `C/C(=C\c1ccco1)CN1CCC(N2CCC(C(=O)N3CCOCC3)CC2)CC1`, the enhancement is 46.7% (active).
With `CN1CCOc2cc(S(=O)(=O)N3CCN(S(=O)(=O)c4c(F)cccc4F)CC3)cnc21` the figure was -0.823%; with `Cc1cc(NS(=O)(=O)c2ccc3oc(=O)c4ncn(C)c4c3c2)ccc1Br`, -12.1%.
With `COc1cccc(CN(C)CC(=O)Nc2ccccc2C(=O)Nc2ccccc2)c1` the figure was 2%.
In the case of `OCC1(CCc2ccccc2)CCN(Cc2ccc3nsnc3c2)CC1`, the enhancement was -4.46%.
With `CCOc1ccc(CCNC(=O)c2ccc3c(c2)sc2nc(-c4ccc(F)cc4)cn23)cc1OCC` the figure was 0.915%; with `CC(Sc1nnc(CNC(=O)c2ccccc2F)n1C)C(=O)Nc1nccs1` (stereo not given), -1.71%; with `O=C(NCc1ccc2c(c1)OCO2)C12CC3CC(CC(C3)C1)C2`, -3.78%.
With `CN(C)S(=O)(=O)c1cccc(NC(=S)NCc2ccc3c(c2)OCO3)c1` the figure was 34% (active).
In the case of `CCn1c(=O)c(=O)n(CC)c2cc(N3CCCCC3)c(NC(=O)c3ccc(Cl)cc3)cc21`, the enhancement was 4.4%.
For `O=c1o[nH]c(-c2ccccc2)c1N=Nc1c(F)cccc1Cl`, the enhancement is 45.6% (active).
With `CCC(=O)Nc1c(C(=O)N2CCN(c3ccc(F)cc3)CC2)oc2ccccc12` the figure was -8.72%; with `COc1ccc(NC(=O)CSc2nc(NS(=O)(=O)c3ccc(C)cc3)cc(=O)[nH]2)cc1`, -7.18%; with `COC1=C/C(=C/c2c(N)n3nc(CC(=O)N4CCOCC4)sc3nc2=O)C=CC1=O`, 2.92%.
With `CCc1nnc(NC(=O)CCC(=O)N2CCN(c3cc(C)ccc3C)CC2)s1` the figure was 10.6%; with `CC(NC(=O)c1ccc(N2CCNCC2)c([N+](=O)[O-])c1)C12CC3CC(CC(C3)C1)C2` (stereo not given), 31.1% (active).
Take `COc1ccc(OC)c(NC(=O)CN(Cc2ccc(Cl)cc2)S(C)(=O)=O)c1`: the enhancement is -0.638%.
With `Oc1ccc(Cl)cc1C1C=C(c2ccc3c(c2)OCO3)NC(c2c(F)cccc2Cl)N1` (stereo not given) the figure was -2.95%.
In the case of `Cc1nn(Cc2ccc(F)cc2)c(C)c1NC(=O)c1cc(CC(C)C)on1`, the enhancement was -1.79%.
As to `CCOC(=O)N1CCC(NC(=O)c2cnn(-c3cccc(C)c3)c2C2CCN(C(=O)OC(C)(C)C)CC2)CC1`, the enhancement is 5.75%.
With `Cc1nn(Cc2ccccc2)c(C)c1C(=O)NCCCN1CCCC1=O` the figure was 8.55%; with `O=C(CSc1nccn1Cc1ccc(F)cc1)NCc1ccccc1`, 1.55%; with `CC(C)(C)CN1CCNC(=O)C1CC(=O)NC1Cc2ccccc2C1` (stereo not given), -4.71%.
With `CCCC(=O)C1=C(N(C)c2ccccc2)CC(C)(C)C(C(=O)OC)C1=O` (stereo not given) the figure was 36.8% (active); with `COc1ccccc1N1CCN(c2ncnc3onc(-c4cccc(Cl)c4)c23)CC1`, -1.85%.
On to `Nc1ncc(S(=O)(=O)Nc2ccc(OC(F)(F)F)cc2)cn1`, for which the enhancement is -5.87%.
With `CCc1ccc(NC(=O)c2cc3c(=O)n(Cc4cccnc4)ccc3nc2C)cc1` the figure was 3.22%.
